Measured values taken from PubChem BioAssay (Tox21).
Inconclusive results are not listed. The source made the active and inactive calls. Unless noted, calls follow the shape of the dose curve; as a rule, active = well fitted curve in the direction sought with a large enough effect in the repeat runs; inconclusive = weak or mixed curves; inactive = no such curve, though single readings can be large; an effect the other way counts as inactive or inconclusive.

Key:
[1] = target: Thyrotropin receptor (Homo sapiens) (UniProt P16473); experiment: qHTS assay to identify small molecule agonists of the thyroid stimulating hormone receptor (TSHR) signaling pathway (AID 1224843; calls by dose curve; also: nearly all actives have a fitted effect of over 45% in size)
Summary of the method: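 Screening of the Tox21 10K collection used HEK293 cells engineered with TSHR at 800 cells per well. After a 30-min room-temperature compound exposure, HTRF cAMP reagents were added and fluorescence recorded 1 h later.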

[2] = qHTS assay to identify small molecule agonists of the hypoxia (HIF-1) signaling pathway - cell viability counter screen (AID 1224844; calls by dose curve; also: nearly all actives have a fitted effect of over 50% in size)
Summary of the method: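 Multiplexed with the HRE beta-lactamase assay, this viability read used CellTiter-Glo luminescence (30 min, RT) on HRE-bla ME-180 cells treated 17 hrs with compounds in 0.5% dialyzed FBS medium.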

[3] = qHTS assay to identify small molecule agonists of H2AX (AID 1224845; active = well fitted activation curve with a large enough effect in the signal ratio in the repeat runs, not every such curve was filed as active; the % refers to the signal ratio)
Summary of the method: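 Phospho-H2AX Ser139 measured by HTRF (ex 320 nm; em 665 and 620 nm) after 24 hr antibody incubation. Compounds, 15 concentrations, 0.76% DMSO, were applied to CHO-K1 cells for 3hr at 37C before lysis.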

[4] = qHTS assay to identify small molecule agonists of the hypoxia (HIF-1) signaling pathway (AID 1224846; active = well fitted activation curve with a large enough effect in the signal ratio in the repeat runs, not every such curve was filed as active; the % refers to the signal ratio)
Summary of the method: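 Hypoxia-pathway activation was scored as increased beta-lactamase from an HRE-controlled reporter in ME-180 cells; plated at 2,000 cells per well with 0.5% dialyzed FBS, they were exposed 17 hrs to compounds and then given CCF4-AM.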

[5] = qHTS assay to identify small molecule agonists of H2AX - cell viability counter screen (AID 1224847; calls by dose curve; also: top concentration of the series differs between compounds; nearly all actives have a fitted effect of over 30% in size)
Summary of the method: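 Wild-type CHO-K1 cells (10% FBS medium) were plated overnight at 37C, exposed to compounds at 15 concentrations for 3 hr at 37C (0.76% DMSO final), and viability was read as CellTiter-Glo luminescence after 30 min at room temperature.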

[6] = qHTS RealTime-Glo MT Cell Viability Assay in HepG2 cells - 24 hour (AID 1224867); also: nearly all actives have a fitted effect of over 50% in size
Summary of the method: (§1)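 Cells + NanoLuc/prosubstrate dispensed (600 cells/well) → 5 h at 37 C/5% CO2 → compounds in DMSO transferred → 40 h incubation at 37 C, luminescence read at 0, 8, 16, 24, 32, 40 h.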

[7] = A CellTox Green Cytotoxicity Assay to monitor cytotoxicity in HEK293 cells - 0 hour (AID 1224869); also: nearly all actives have a fitted effect of over 50% in size
Summary of the method: (§2)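 Seeding of HEK293 cells together with cytotoxicity dye preceded a 5 h incubation at 37 C/5% CO2. Test compounds in DMSO were then added and fluorescence monitored across 40 h.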

[8] = qHTS RealTime-Glo MT Cell Viability Assay in HepG2 cells - 40 hour (AID 1224870); also: nearly all actives have a fitted effect of over 50% in size
Summary of the method: (§3)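 Real-time viability: cells seeded at 600 per well together with NanoLuc and cell-permeant prosubstrate, compounds added after 5 h incubation. Luminescence tracked at 0, 8, 16, 24, 32 and 40 h of exposure.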

[9] = A CellTox Green Cytotoxicity Assay to monitor cytotoxicity in HEK293 cells - 40 hour (AID 1224871); also: nearly all actives have a fitted effect of over 45% in size
Summary of the method: as §2

[10] = qHTS RealTime-Glo MT Cell Viability Assay in HEK293 cells - 16 hour (AID 1224872)
Summary of the method: (§4)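 Tox21 10K qHTS, HEK293, 600 cells/well, RealTime-Glo reagent co-dispensed with cells; 5 h preincubation, compound by pintool, 37 C, luminescence at 0–40 h.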

[11] = qHTS RealTime-Glo MT Cell Viability Assay in HepG2 cells - 8 hour (AID 1224873); also: nearly all actives have a fitted effect of over 55% in size
Summary of the method: as §3

[12] = qHTS RealTime-Glo MT Cell Viability Assay in HEK293 cells - 40 hour (AID 1224874); settings: RealTime-Glo luminescence; max response: active compounds read low; also: nearly all actives have a fitted effect of over 50% in size; also: potency is read from the fitted curve at half-maximal effect
Summary of the method: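 Tox21 screen in HEK293 using RealTime-Glo MT chemistry, with cells and reagent co-dispensed. Luminescence proportional to viable cell number was captured at intervals during 40 h compound exposure at 37 C.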

[13] = A CellTox Green Cytotoxicity Assay to monitor cytotoxicity in HEK293 cells - 24 hour (AID 1224875); also: nearly all actives have a fitted effect of over 45% in size
Summary of the method: as §2

[14] = qHTS RealTime-Glo MT Cell Viability Assay in HepG2 cells - 32 hour (AID 1224877); also: nearly all actives have a fitted effect of over 55% in size
Summary of the method: as §1

[15] = A CellTox Green Cytotoxicity Assay to monitor cytotoxicity in HepG2 cells - 24 hour (AID 1224878); also: nearly all actives have a fitted effect of over 45% in size
Summary of the method: (§5)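 Nonlytic assay: viable cells exclude the dye, so fluorescence scales with cell death. HepG2 at 600 cells/well, compounds added after 5 h, signal read across 40 h.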

[16] = A CellTox Green Cytotoxicity Assay to monitor cytotoxicity in HepG2 cells - 40 hour (AID 1224879); also: nearly all actives have a fitted effect of over 40% in size
Summary of the method: as §5

[17] = qHTS RealTime-Glo MT Cell Viability Assay in HEK293 cells - 32 hour (AID 1224868); also: nearly all actives have a fitted effect of over 50% in size; also: potency is read from the fitted curve at half-maximal effect; as to activity change, negative = cytotoxic: top concentration of the series differs between compounds
Summary of the method: as §4

[18] = A CellTox Green Cytotoxicity Assay to monitor cytotoxicity in HepG2 cells - 16 hour (AID 1224876); also: nearly all actives have a fitted effect of over 45% in size
Summary of the method: as §5

[19] = qHTS assay to identify small molecule antagonists of the estrogen related receptor (ERR) signaling pathway from Tox21 library (AID 1224848); also: nearly all actives have a fitted effect of over 50% in size
Summary of the method: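 Antagonist-mode screen of the Tox21 10K library in an NTP-provided ERR reporter cell line; 18 h compound exposure at 37 C, luminescence measured with ONE-Glo.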

[20] = qHTS assay to identify small molecule agonists of the estrogen related receptor (ERR) signaling pathway from Tox21 library (AID 1224849; calls by dose curve; also: nearly all actives have a fitted effect of over 15% in size); settings: ERR reporter cell line, ONE-Glo luciferase, 18 h; at 92.4 µM (top of the series) unless noted
Summary of the method: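 Six hours post-seeding at 37 C/5% CO2, ERR cells receive DMSO-solubilised compounds; after 18 h at 37 C, ONE-Glo reagent is applied and luminescence recorded.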
% is scaled to controls: 0 for no effect and ±100 for the full control effect.

Sequence of Thyrotropin receptor (Homo sapiens) (P16473 whole entry, looked up): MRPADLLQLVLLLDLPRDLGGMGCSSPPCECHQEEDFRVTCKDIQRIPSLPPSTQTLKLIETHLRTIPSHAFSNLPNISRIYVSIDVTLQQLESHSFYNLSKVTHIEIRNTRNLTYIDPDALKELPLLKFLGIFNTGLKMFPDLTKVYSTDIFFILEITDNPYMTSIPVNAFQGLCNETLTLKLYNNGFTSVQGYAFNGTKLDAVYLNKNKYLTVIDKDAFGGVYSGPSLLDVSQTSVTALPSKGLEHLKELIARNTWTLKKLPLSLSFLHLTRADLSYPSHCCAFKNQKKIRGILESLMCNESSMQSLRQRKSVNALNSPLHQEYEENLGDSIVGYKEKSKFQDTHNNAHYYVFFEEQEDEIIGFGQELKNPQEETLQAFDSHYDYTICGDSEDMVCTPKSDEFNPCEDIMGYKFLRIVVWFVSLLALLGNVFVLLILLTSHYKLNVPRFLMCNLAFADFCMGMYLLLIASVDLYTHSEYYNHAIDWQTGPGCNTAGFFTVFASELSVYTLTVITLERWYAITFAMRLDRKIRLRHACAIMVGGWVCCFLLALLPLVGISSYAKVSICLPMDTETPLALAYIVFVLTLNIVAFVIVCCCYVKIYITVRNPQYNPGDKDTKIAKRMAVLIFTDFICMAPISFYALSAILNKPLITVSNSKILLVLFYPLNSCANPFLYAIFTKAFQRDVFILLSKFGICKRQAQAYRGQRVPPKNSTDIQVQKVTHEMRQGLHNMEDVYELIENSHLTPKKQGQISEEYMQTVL

COCCOCCOCCOCCO
inactive: Potency [1] | outcome [2] | outcome [3] | outcome [4] | Potency [5] | outcome [6] | outcome [7] | outcome [8] | Potency [9] | Potency [10] | outcome [11] | max response [12] 4.56% | outcome [13] | outcome [14] | outcome [15] | Potency [16]

C=CCCCCCCCCCCCC
inactive: Potency [1] | outcome [2] | outcome [3] | outcome [4] | Potency [5] | outcome [6] | Potency [17] | outcome [7] | outcome [8] | Potency [9] | Potency [10] | outcome [11] | max response [12] -0.0097% | outcome [13] | outcome [15] | Potency [16]

COc1cc2c(cc1OC)C(=O)CC2
inactive: Potency [1] | outcome [2] | outcome [3] | outcome [4] | Potency [5] | outcome [6] | outcome [7] | outcome [8] | Potency [9] | Potency [10] | outcome [11] | max response [12] -24.5% | outcome [13] | outcome [18] | outcome [14] | Potency [16]

CCN(C)C(=O)Oc1cccc([C@H](C)N(C)C)c1
inactive: Potency [1] | outcome [2] | outcome [3] | outcome [4] | Potency [5] | outcome [6] | outcome [7] | outcome [8] | Potency [9] | Potency [10] | outcome [11] | max response [12] 1.94% | outcome [13] | outcome [18] | outcome [14] | outcome [15] | Potency [16]

N[C@@H](CCC(=O)N[C@@H](CS)C(=O)NCC(=O)O)C(=O)O
inactive: activation [1] 2.71% [at 19 µM] | activity change, negative = cytotoxicity [2] 2.76% [at 15.8 µM] | activation (H2AX phosphorylation) [3] -1.53% [at 31.6 µM] | activation [4] -0.104% [at 15.8 µM] | activity change, negative = cytotoxicity [5] 0.69% [at 31.6 µM] | activity change, negative = cytotoxicity [6] 0.707% [at 15.8 µM] | cytotoxicity [7] 0.542% [at 15.8 µM] | activity change, negative = cytotoxic [8] -0.349% [at 15.8 µM] | cytotoxicity increase [9] 2.27% [at 15.8 µM] | activity change, negative = cytotoxicity [10] 9.65% [at 15.8 µM] | viability change, negative = cytotoxic [11] -0.362% [at 15.8 µM] | max response [12] 3.69% | activity change [13] 1.6% [at 15.8 µM] | cytotoxicity increase [18] -10% [at 15.8 µM] | activity change, negative = cytotoxic [14] 2.09% [at 15.8 µM] | cytotoxicity [15] -12.9% [at 15.8 µM] | cytotoxicity increase [16] -8.24% [at 15.8 µM]

C=C(C)C(=O)OCCN(CC)CC
inactive: Potency [1] | outcome [2] | outcome [3] | outcome [4] | Potency [5] | outcome [6] | Potency [17] | outcome [7] | outcome [8] | Potency [9] | outcome [11] | max response [12] 2.31% | outcome [13] | outcome [18] | outcome [14] | outcome [15] | Potency [16]

OCCN(CCO)c1cccc(Cl)c1
inactive: Potency [1] | outcome [2] | outcome [3] | outcome [4] | Potency [5] | outcome [6] | outcome [7] | outcome [8] | Potency [9] | Potency [10] | outcome [11] | max response [12] 0.212% | outcome [13] | outcome [18] | outcome [14] | outcome [15] | Potency [16]

NNc1nnc(NN)c2ccccc12
inactive: Potency [1] | outcome [2] | outcome [3] | outcome [4] | Potency [5] | outcome [6] | Potency [17] | outcome [7] | outcome [8] | Potency [9] | outcome [11] | max response [12] 0.221% | outcome [13] | outcome [18] | outcome [14] | outcome [15] | Potency [16]

O=C(OCC(O)CO)c1ccccc1Nc1ccnc2c(C(F)(F)F)cccc12 (stereo not given)
active: Potency [17] 4.25 µM | Potency [12] 3.79 µM
inactive: Potency [1] | outcome [2] | outcome [3] | outcome [4] | Potency [5] | outcome [6] | outcome [7] | outcome [8] | Potency [9] | outcome [11] | outcome [13] | outcome [18] | outcome [14] | outcome [15] | Potency [16]

COCCc1ccc(OCC2CO2)cc1 (stereo not given)
inactive: Potency [1] | outcome [2] | outcome [3] | outcome [4] | Potency [5] | outcome [6] | Potency [17] | outcome [7] | outcome [8] | Potency [9] | Potency [10] | outcome [11] | max response [12] 13.1% | outcome [13] | outcome [15] | Potency [16]

CCCCCCCCCC(C)=O
inactive: Potency [1] | outcome [2] | outcome [3] | outcome [4] | Potency [5] | outcome [6] | outcome [7] | outcome [8] | Potency [9] | Potency [10] | outcome [11] | max response [12] 10.3% | outcome [13] | outcome [14] | outcome [15]

COc1cc2c(cc1OC)[C@@H]1CC(=O)[C@@H](CC(C)C)CN1CC2
inactive: Potency [1] | outcome [2] | outcome [3] | outcome [4] | Potency [5] | outcome [6] | Potency [17] | outcome [7] | outcome [8] | Potency [9] | outcome [11] | max response [12] -11.9% | outcome [13] | outcome [15] | Potency [16]

Cc1ccc(C=O)cc1C
inactive: Potency [1] | outcome [2] | outcome [3] | outcome [4] | Potency [5] | outcome [6] | Potency [17] | outcome [7] | outcome [8] | Potency [9] | Potency [10] | outcome [11] | max response [12] 2.17% | outcome [13] | outcome [18] | outcome [15] | Potency [16]

CCCOC(=O)C(C)O (stereo not given)
inactive: Potency [1] | outcome [2] | outcome [3] | outcome [4] | Potency [5] | outcome [6] | Potency [17] | outcome [7] | outcome [8] | Potency [9] | outcome [11] | max response [12] -7.32% | outcome [13] | outcome [18] | outcome [14]

CCCCCOC(=O)CCC
inactive: Potency [1] | outcome [2] | outcome [3] | outcome [4] | Potency [19] | activity change, positive = activation [20] 10.4% | outcome [6] | Potency [17] | outcome [7] | outcome [8] | Potency [9] | Potency [10] | outcome [11] | max response [12] -0.243% | outcome [13] | outcome [14] | Potency [16]
